For five compounds, composite z-score, z-score and composite Z-score results are on record in PubChem BioAssay.

The test system of experiment [1] is Human papillomavirus type 1a protein E7 (residues 44-93). Nature of the experiment: HPV1a E7 fragment binders on microarrays, primary screen, biochemical, small-molecule microarray, residues 44-93, 635 nm fluorescence (AID 1108).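 Also: E7 fragment applied at 1 µg/mL in TBST for 1 h at 4 C; score combines spot fluorescence with its signal to noise ratio.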 The settings on record: small-molecule microarray binding, fluorescence 635 nm; higher = more signal.
Experiment [2] in a line: modulators of HCV replicon luciferase signal, primary screen, HCV replication inhibitor project, Huh7 cells, luciferase reporter (AID 1109).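 Also: huh7 hepatoma cells harbouring a luciferase neomycin HCV replicon reporter; luciferase luminescence as measure of HCV replicon replication; test concentration not given here.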 The settings on record: 48 h, higher = more signal. In general terms: A replicon is a self-replicating genome or part of one, used to study replication in cells.
The target of experiment [3] is Left-right determination factor 2 (Homo sapiens) (UniProt O00292). Nature of the experiment: LEFTY2 binders on small-molecule microarrays, primary screen, biochemical, small-molecule microarray, 635 nm fluorescence scan (AID 1110). The settings on record: LEFTY2 binding, higher = more signal.
Experiment [4] deals with Calmodulin-1 (Homo sapiens) (UniProt P0DP23). Briefly: CALM1 binders on microarrays, EGTA buffer, profiling panel, biochemical, small-molecule microarray, Cy5-labelled CALM1 (AID 1111).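 Also: labelled calmodulin applied in Tris saline Tween buffer holding calcium plus EGTA and DTT.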 The settings on record: Cy5-CALM1 binding fluorescence, higher = more signal.
Experiment [5] has the same target. Briefly: calcium-bound CALM1 binders on microarrays, profiling panel, artefact control for SMM control-protein annotation, biochemical, small-molecule microarray, Cy5-labelled CALM1, plus calcium (AID 1112).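 Also: score merges spot fluorescence with signal to noise from triplicate slides.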 The settings on record: Cy5-CALM1 binding fluorescence, higher = more signal.
Experiment [6] in a line: small-molecule microarray binders of probe aWnt5a, primary screen, biochemical, biotinylated probe, 635/667 nm fluorescence (AID 1113).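 Also: score merges 667 nm fluorescence intensity with signal-to-noise per printed feature.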 The settings on record: higher = more signal.
Experiment [7] in a line: small-molecule microarray binders of probe aShh, primary screen, biochemical, biotinylated probe, 635/667 nm fluorescence (AID 1114).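 Also: probe is biotin-labelled aShh protein from a stem cell growth factor screen; measures binding of labelled protein to compounds printed on the slide; score merges feature fluorescence at 667 nm with signal-to-noise.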 The settings on record: higher = more signal.
A short description of experiment [8]: small-molecule microarray binders of probe aNog, primary screen, biochemical, biotinylated probe, 635/667 nm fluorescence (AID 1115).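 Also: probe is biotinylated aNog protein used at 0.15 µg/mL for 1 h at 4 C; z-score combines 667 nm fluorescence of each spot with its signal to noise.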 The settings on record: higher = more signal.
Experiment [9] has as its target Torsin-1A-interacting protein 1 (Homo sapiens) (UniProt Q5JTV8). Nature of the experiment: LAP1 binders from COS7 cell lysate, primary screen, small-molecule microarray, 635/667 nm fluorescence (AID 1116). The settings on record: COS7-hLAP1 lysate binding, 635 nm fluorescence, higher = more signal.
Experiment [10] concerns the target Alpha-bungarotoxin (Bungarus multicinctus) (UniProt P60615). Briefly: alpha-bungarotoxin binders on microarray, profiling panel, artefact control for SMM control protein annotation, biochemical, small-molecule microarray, Alexa647 label, 635/667 nm fluorescence (AID 1117). The settings on record: alpha-BTX-A647 binding fluorescence, higher = more signal.
Experiment [11] deals with Albumin (Bos taurus) (UniProt P02769). Nature of the experiment: bovine serum albumin binders on microarray, profiling panel, artefact control for SMM control protein annotation, biochemical, small-molecule microarray, Alexa647 label, 635/667 nm fluorescence (AID 1118).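 Also: score merges 667 nm emission intensity and signal-to-noise per printed compound spot.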 The settings on record: BSA-A647 binding, fluorescence 635 nm, higher = more signal.
The nature of experiment [12]: small-molecule microarray binders of probe aXIP, primary screen, biochemical, NeuroSMM set, 635/667 nm fluorescence (AID 1119).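 Also: probe is the protein aXip251-270 applied at 1 µg/mL to compound-printed slides; binding of probe to printed compounds measured as 667 nm fluorescence plus signal to noise.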 The settings on record: higher = more signal, called active from +8 up or from −8 down.
Experiment [13] can be described thus: small-molecule binders of probe aNOTCH3, primary screen, biochemical, small-molecule microarray, 635/667 nm fluorescence (AID 1120).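 Also: probe is a biotin-tagged antibody raised against NOTCH3 rather than NOTCH3 protein; score merges spot fluorescence near 667 nm with spot signal to noise.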 The settings on record: higher = more signal.
Experiment [14] in a line: small-molecule binders of probe aNOTCH2, primary screen, biochemical, small-molecule microarray, 635/667 nm fluorescence (AID 1121).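 Also: score merges feature fluorescence read at 667 nm with its signal to noise.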 The settings on record: higher = more signal.
For experiment [15], the target named is Carbonic anhydrase 2 (Homo sapiens) (UniProt P00918). Briefly: CAII small-molecule binders, profiling panel, biochemical, small-molecule microarray, Alexa647-labelled CAII (AID 1122). The settings on record: CAII-A647 binding fluorescence, higher = more signal.
Experiment [16] can be described thus: COS7 lysate on small-molecule microarray, probe aHis, 635 nm (AID 1123).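 Also: z-score combines 667nm fluorescence intensity with signal-to-noise per printed compound spot.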 The settings on record: COS7 cell lysate, fluorescence, higher = more signal.
Experiment [17] is described as follows: compound binding in COS7 lysate, probe aLAP1, primary screen, cell lysate, small-molecule microarray (AID 1124).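 Also: lysate comes from COS7 cells expressing LAP1 and is applied at 0.3 µg/mL; score merges spot fluorescence near 667 nm with signal-to-noise over triplicate slides.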 The settings on record: probe aLAP1, fluorescence, higher = more signal.
Experiment [18] deals with Sam68 (KHDRBS1). Nature of the experiment: Sam68 small-molecule binders, primary screen, biochemical, small-molecule microarray, 635 nm fluorescence (AID 1125).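 Also: score merges 667 nm channel intensity with signal to noise over triplicate slides.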 The settings on record: small-molecule microarray binding, higher = more signal.
Experiment [19] relates to Chordin-like protein 2 (CHRDL2). Nature of the experiment: CHRDL2 small-molecule binders, primary screen, biochemical, small-molecule microarray, 635 nm fluorescence (AID 1126).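 Also: printed compound slides probed with Chrdl2 protein at 4 µg/mL for 1 h at 4 C; score merges 667 nm emission intensity with signal to noise over three replicate slides.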 The settings on record: small-molecule microarray binding, fluorescence 635 nm; higher = more signal.
Experiment [20] deals with Concanavalin-A (Canavalia ensiformis) (UniProt P02866). Briefly: ConA small-molecule binders, primary screen, artefact control for SMM control protein annotation, biochemical, small-molecule microarray, Alexa647 label, 635 nm (AID 1127).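 Also: z combines 667 nm emission intensity with signal-to-noise across three replicate slides.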 The settings on record: ConA-A647 binding fluorescence, higher = more signal.

Calls of active or inactive are those of the source.

Sequence of Torsin-1A-interacting protein 1 (Homo sapiens) (Q5JTV8 whole entry, looked up): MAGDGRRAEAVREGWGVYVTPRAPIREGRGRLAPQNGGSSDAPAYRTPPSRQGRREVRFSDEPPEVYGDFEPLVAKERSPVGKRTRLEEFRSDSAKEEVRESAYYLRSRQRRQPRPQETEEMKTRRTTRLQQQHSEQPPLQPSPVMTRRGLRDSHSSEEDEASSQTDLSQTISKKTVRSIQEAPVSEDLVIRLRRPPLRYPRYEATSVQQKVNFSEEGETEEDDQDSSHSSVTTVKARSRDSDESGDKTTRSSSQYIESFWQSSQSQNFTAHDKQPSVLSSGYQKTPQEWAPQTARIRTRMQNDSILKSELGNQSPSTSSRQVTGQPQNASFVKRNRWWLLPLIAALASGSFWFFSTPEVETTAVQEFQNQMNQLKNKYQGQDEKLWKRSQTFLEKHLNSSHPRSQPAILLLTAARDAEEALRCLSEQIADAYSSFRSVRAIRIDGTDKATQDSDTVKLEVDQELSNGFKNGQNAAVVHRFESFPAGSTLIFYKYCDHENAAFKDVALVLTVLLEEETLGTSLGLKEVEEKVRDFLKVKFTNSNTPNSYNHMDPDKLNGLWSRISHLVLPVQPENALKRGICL
Sequence of Left-right determination factor 2 (Homo sapiens) (O00292 whole entry, looked up): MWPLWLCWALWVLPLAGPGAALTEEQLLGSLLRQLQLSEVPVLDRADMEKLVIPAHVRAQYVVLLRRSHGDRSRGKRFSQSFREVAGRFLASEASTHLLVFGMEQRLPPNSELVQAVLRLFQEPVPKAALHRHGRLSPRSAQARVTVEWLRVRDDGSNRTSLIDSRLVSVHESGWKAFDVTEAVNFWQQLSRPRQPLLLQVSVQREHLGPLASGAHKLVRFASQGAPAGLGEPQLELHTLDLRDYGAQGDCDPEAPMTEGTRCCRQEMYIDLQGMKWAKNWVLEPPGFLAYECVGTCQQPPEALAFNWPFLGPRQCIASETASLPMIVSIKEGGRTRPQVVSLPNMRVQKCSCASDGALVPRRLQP
Sequence of Albumin (Bos taurus) (P02769 whole entry, looked up): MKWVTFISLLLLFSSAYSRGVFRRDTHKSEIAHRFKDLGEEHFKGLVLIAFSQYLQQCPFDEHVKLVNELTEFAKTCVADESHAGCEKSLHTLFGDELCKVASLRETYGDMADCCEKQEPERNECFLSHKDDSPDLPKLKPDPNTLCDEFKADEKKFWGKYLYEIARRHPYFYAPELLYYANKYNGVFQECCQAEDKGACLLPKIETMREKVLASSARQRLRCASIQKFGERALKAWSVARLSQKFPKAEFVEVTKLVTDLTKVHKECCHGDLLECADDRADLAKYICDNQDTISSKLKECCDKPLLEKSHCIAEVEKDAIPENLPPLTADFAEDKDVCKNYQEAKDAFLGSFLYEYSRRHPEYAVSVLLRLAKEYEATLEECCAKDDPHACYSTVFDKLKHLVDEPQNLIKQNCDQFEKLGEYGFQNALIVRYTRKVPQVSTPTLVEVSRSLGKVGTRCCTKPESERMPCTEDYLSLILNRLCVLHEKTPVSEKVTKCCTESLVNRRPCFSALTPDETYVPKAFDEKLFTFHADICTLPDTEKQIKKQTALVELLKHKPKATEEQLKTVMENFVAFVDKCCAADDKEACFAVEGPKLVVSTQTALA
Sequence of Concanavalin-A (Canavalia ensiformis) (P02866 whole entry, looked up): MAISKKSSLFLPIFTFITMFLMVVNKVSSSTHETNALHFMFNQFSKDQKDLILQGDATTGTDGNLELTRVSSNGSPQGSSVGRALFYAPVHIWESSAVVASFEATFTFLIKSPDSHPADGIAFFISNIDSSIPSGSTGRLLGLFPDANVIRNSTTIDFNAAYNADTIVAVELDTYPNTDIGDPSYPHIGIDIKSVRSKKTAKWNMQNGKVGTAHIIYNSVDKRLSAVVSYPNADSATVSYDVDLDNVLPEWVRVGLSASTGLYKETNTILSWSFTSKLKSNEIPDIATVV
Sequence of Alpha-bungarotoxin (Bungarus multicinctus) (P60615 whole entry, looked up): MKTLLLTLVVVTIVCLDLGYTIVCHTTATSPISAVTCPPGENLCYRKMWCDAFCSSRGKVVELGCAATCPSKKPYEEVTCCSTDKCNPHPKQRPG

Consider `Cc1ccccc1C(O)C1C=CC2C(=O)N(C)C(=O)C2N1Nc1ccc([N+](=O)[O-])cc1[N+](=O)[O-]` (stereo not given), for which the composite z-score in experiment [1] was 1.45; in [3], 0.0979; in experiment [4], 1.43; in experiment [5] it was 1.08; in experiment [6], 0.14; in experiment [7], 0.254. The composite z-score in experiment [8] is -0.235; in [9], 1.24; in experiment [10], 1.36; in experiment [11] it was 0.953; in experiment [13], 0.338; in experiment [14], -0.108. Moreover, the composite z-score was 0.671 in experiment [15]; 2.47 in experiment [16]; 0.288 in [17]; 1.29 in experiment [18]; -0.723 in experiment [19]; 1.16 in experiment [20]. In addition, in [2], the z-score worked out at 0.265. Further, in experiment [12], the composite Z-score was 0.451 (inactive).

For `COC(=O)[C@@]1(Cc2ccc(F)cc2)[C@H]2c3cc(C(=O)N4CCCC4)n(Cc4ccccc4)c3C[C@H]2CN1C(=O)c1ccccc1`, the composite z-score is 1.07 in experiment [1]; -0.253 in [3]; 1.98 in [4]; 0.666 in experiment [5]; -0.0843 in experiment [6]; -0.367 in experiment [7]. The composite z-score in experiment [8] was -0.357; in [9] it was 1.56; in [10], 0.657; in experiment [11], 0.946; in experiment [13] it was 0.23; in experiment [14] it was 0.0291. For the same compound, the composite z-score is 0.793 in [15]; 2.25 in experiment [16]; 0.65 in [17]; 0.253 in [18]; -1.32 in [19]; 0.428 in experiment [20]. Also, in experiment [2], the z-score is -2.41. The composite Z-score in experiment [12] is 1.06 (inactive).

Consider `CN(C)C(=O)[C@]1(Cc2ccccc2N=[N+]=[N-])N=C(c2ccc(OCCCO)cc2)O[C@@H]1c1ccccc1CN=[N+]=[N-]`, for which the composite z-score in experiment [1] was 1.42; in [3], 0.234; in [4], 0.668; in [5], 0.271; in experiment [6], 0.0559; in experiment [7] it was 0.13. For the same compound, the composite z-score in experiment [8] was -0.488; in experiment [9], 0.939; in experiment [10] it was 0.564; in [11], 0.828; in experiment [13] it was 0.473; in experiment [14] it was -0.0349. In addition, the composite z-score was 0.684 in experiment [15]; 2.53 in experiment [16]; 0.635 in experiment [17]; 1.3 in [18]; -0.21 in experiment [19]; 0.875 in [20]. The z-score in [2] is -2.55. Besides, the composite Z-score in experiment [12] is -0.136 (inactive).

For the compound `CCCNC(=O)[C@@]1(Sc2ccc(C)cc2)CC(=O)N(Cc2ccccc2)[C@@H]1c1ccc(CO)cc1I`, the composite z-score in experiment [1] is 1.17; in experiment [3], -0.045; in [4], -0.296; in [5], 0.143; in experiment [6], -0.0758; in [7] it was -0.1. Besides, the composite z-score in [8] is 0.225; in experiment [9], 0.285; in [10] it was 1.19; in [11] it was -0.793; in experiment [13] it was 0.147; in experiment [14], -0.115. Also, the composite z-score is 0.405 in experiment [15]; 0.644 in experiment [16]; 1.01 in [17]; 0.827 in experiment [18]; 0.678 in [19]; 0.082 in experiment [20]. Moreover, the z-score in experiment [2] was -2.64. Also, in experiment [12], the composite Z-score is -0.163 (inactive).

`CC(C)CN1C(=O)[C@@]2(Cc3ccccc31)c1ccccc1C(=O)N(Cc1ccccc1)[C@H]2c1ccc(CO)cc1`: the composite z-score is -0.587 in experiment [1]; -0.757 in experiment [3]; -0.361 in experiment [4]; -0.195 in [5]; -0.096 in experiment [6]; -0.206 in experiment [7]. Moreover, the composite z-score in experiment [8] was -0.175; in experiment [9], -0.845; in experiment [10], -0.0612; in experiment [11], 0.488; in experiment [13] it was -0.197; in experiment [14], -0.138. The composite z-score in [15] is 0.441; in experiment [16], 0.179; in experiment [17], 0.254; in experiment [18], -1.72; in [19], -1.03; in [20], -0.616. For the same compound, in experiment [2], the z-score was found to be 0.15. Also, the composite Z-score in experiment [12] was 0.671 (inactive).
